# According to PubChem BioAssay:
# Calls of active or inactive are those of the source.
# Assays:
# [1] = binders of probe aFSTL3 on microarray, primary screen, stem cell growth factor project, biochemical, small-molecule microarray, fluorescence 635/667 (AID 1064); conditions: higher = more signal;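 note: measures binding of the biotinylated anti-FSTL3 antibody to printed compounds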
# [2] = binders from COS7 lysate, DM2A8 probe, primary screen, torsin A project, cell lysate, small-molecule microarray, fluorescence 635/667 (AID 1065); conditions: higher = more signal, COS7 lysate expressing mutant human TOR1A
# [3] = binders of probe aFGF2 on microarray, primary screen, stem cell growth factor project, biochemical, small-molecule microarray, fluorescence 635/667 (AID 1067); conditions: higher = more signal;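 note: measures binding of biotinylated aFGF2 protein to printed compounds on slides; z-score merges feature fluorescence and signal-to-noise across triplicate slides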
# [4] = binders of probe aFGF10 on microarray, primary screen, stem cell growth factor project, biochemical, small-molecule microarray, fluorescence 635/667 (AID 1071); conditions: higher = more signal;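 note: score merges 667 nm spot intensity and signal to noise from triplicate slides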
# [5] = target: Neurogenic locus notch homolog protein 2 (Homo sapiens) (UniProt Q04721); test: Notch2 binders on small-molecule microarrays, primary screen, biochemical, small-molecule microarray, 635 nm fluorescence, stem cell growth factors (AID 1073); conditions: Notch2 binding, higher = more signal
# [6] = target: Pro-neuregulin-1, membrane-bound isoform (Homo sapiens) (UniProt Q02297); test: NRG1 binders on small-molecule microarrays, primary screen, psychiatric disease protein project, biochemical, small-molecule microarray, fluorescence 635/667 (AID 1075); conditions: NRG1 binding, 635 nm fluorescence, higher = more signal;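 note: score combines 667 nm spot fluorescence with signal to noise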
# [7] = tested on: Neuregulin-1 EGF-like domain; test: binders of neuregulin-1 EGF-like domain, primary screen, biochemical, small-molecule microarray, 635 nm fluorescence (AID 1081); conditions: small-molecule microarray binding, higher = more signal;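 note: binding of the protein to compounds printed on small-molecule microarray slides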
# [8] = FRG1 promoter luciferase signal modulators, primary screen, FRG1 inhibition for FSHD, cell-based, C2C12 myotubes, firefly/Renilla luciferase, luminescence (AID 1084); conditions: higher = more signal, called active from +8 up or from −8 down
# [9] = binders of probe aFST on microarray, primary screen, stem cell growth factor project, biochemical, small-molecule microarray, fluorescence 635/667 (AID 1086); conditions: higher = more signal;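 note: score merges 667 nm fluorescence with signal-to-noise of each printed compound spot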
# [10] = binders of probe aHhip on microarray, primary screen, stem cell growth factor project, biochemical, small-molecule microarray, fluorescence 635/667 (AID 1087); conditions: higher = more signal;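 note: score merges spot fluorescence at 667nm with spot signal to noise ratio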
# Chain of Pro-neuregulin-1, membrane-bound isoform (Homo sapiens) (Q02297 whole entry, looked up, the tested form may be a part, canonical isoform): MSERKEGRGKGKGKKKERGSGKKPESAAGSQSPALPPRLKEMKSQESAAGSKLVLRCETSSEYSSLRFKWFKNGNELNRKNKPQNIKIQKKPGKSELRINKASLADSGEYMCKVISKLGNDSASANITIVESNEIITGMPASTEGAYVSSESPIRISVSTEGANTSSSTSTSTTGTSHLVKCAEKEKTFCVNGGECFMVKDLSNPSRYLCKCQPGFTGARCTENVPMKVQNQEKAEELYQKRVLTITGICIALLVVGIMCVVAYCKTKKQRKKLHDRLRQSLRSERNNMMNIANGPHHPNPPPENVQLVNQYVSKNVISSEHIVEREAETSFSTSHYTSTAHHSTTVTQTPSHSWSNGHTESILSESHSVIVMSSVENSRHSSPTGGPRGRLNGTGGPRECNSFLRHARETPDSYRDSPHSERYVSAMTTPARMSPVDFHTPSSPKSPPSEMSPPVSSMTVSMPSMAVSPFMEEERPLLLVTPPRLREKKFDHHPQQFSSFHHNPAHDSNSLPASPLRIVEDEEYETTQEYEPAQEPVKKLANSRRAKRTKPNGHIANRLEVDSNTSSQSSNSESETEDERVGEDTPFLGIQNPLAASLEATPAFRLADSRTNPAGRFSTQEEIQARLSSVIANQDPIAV
# Chain of Neurogenic locus notch homolog protein 2 (Homo sapiens) (Q04721 whole entry, looked up, canonical isoform): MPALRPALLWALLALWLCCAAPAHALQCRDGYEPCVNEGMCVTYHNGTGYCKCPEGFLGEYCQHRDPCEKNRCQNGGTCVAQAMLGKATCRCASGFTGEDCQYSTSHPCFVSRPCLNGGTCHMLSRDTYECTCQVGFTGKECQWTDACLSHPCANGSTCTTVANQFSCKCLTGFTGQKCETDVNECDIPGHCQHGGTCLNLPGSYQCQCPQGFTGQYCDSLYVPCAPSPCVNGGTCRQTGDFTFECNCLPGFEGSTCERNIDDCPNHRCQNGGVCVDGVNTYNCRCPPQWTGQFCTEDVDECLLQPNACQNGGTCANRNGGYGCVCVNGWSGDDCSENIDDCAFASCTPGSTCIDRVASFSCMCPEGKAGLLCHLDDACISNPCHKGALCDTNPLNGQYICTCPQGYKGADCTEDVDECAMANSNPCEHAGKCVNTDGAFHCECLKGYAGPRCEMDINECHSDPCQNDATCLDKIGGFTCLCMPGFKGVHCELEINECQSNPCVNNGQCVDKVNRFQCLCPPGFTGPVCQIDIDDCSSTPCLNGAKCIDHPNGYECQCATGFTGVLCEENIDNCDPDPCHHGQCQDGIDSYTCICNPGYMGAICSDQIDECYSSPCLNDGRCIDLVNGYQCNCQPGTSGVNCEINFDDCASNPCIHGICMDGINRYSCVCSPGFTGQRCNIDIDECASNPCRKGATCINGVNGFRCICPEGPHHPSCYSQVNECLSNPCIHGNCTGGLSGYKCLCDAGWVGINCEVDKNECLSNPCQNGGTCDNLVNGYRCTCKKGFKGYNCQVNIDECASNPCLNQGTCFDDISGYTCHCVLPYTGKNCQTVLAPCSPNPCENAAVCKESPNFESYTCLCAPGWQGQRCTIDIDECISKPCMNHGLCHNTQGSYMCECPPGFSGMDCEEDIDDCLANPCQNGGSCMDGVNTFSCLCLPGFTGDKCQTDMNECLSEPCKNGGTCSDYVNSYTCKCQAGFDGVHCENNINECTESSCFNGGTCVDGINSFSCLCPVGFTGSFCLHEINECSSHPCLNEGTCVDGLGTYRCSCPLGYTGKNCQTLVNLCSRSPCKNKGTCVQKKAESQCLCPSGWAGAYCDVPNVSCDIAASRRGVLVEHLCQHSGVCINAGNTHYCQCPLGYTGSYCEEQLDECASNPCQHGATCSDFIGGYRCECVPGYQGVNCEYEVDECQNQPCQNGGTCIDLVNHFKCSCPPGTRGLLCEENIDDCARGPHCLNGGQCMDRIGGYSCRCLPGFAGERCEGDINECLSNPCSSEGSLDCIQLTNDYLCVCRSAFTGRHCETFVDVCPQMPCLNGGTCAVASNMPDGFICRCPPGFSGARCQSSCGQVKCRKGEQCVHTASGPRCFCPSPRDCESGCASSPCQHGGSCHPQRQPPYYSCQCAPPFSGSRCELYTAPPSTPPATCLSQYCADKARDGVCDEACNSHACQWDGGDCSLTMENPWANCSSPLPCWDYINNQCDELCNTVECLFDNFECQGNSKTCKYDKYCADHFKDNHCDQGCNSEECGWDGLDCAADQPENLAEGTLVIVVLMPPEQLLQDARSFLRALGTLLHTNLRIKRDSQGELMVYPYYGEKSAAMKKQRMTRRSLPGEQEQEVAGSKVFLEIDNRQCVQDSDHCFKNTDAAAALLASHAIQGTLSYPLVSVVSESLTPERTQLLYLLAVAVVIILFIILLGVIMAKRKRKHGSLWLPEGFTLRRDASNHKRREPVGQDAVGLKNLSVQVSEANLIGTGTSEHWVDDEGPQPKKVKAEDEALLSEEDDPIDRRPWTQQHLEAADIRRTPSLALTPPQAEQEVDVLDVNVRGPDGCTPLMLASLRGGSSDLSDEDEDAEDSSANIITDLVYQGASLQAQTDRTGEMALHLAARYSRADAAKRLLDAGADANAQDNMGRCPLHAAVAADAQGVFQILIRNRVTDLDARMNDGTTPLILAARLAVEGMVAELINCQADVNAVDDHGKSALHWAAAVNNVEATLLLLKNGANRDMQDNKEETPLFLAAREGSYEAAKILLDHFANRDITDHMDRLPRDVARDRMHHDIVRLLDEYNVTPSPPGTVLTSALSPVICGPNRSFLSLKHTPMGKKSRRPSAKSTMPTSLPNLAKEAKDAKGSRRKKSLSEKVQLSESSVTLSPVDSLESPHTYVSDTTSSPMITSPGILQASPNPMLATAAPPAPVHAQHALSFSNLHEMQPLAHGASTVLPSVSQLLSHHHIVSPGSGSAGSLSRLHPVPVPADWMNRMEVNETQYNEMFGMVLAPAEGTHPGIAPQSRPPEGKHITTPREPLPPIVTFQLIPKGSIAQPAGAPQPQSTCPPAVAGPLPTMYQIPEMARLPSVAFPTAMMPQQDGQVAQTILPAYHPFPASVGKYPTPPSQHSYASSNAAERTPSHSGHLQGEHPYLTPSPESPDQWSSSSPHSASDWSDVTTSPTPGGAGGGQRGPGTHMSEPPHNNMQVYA
SMILES,composite z-score [1],composite z-score [2],composite z-score [3],composite z-score [4],composite z-score [5],composite z-score [6],composite z-score [7],z-score [8],composite z-score [9],composite z-score [10]
CN1C(=O)C2C(C1=O)C1C=C(CCCO)C2C(C2CC2)N1Cc1cc2c(cc1Br)OCO2 (stereo not given),0.454,0.919,-0.141,0.271,0.713,1.24,1.29,-0.999 (inactive),0.252,-0.201
NC(=O)[C@@H]1[C@H]2C(=O)O[C@H](c3ccccc3)[C@H](c3ccccc3)N2[C@H](c2ccc(OCCO)cc2)[C@@]12C(=O)Nc1ccc(C#CCCO)cc12,0.398,0.165,0.0122,0.786,0.472,1.23,1.22,1.62 (inactive),-0.222,-0.236
COc1ccc(C(O)C2C=CC3C(=O)N(c4ccccc4)C(=O)C3N2Nc2ccccc2)cc1 (stereo not given),-0.0234,0.316,0.142,0.979,1.66,1.93,1.31,-1.07 (inactive),0.531,0.289
COCC(=C=CC[C@@H](O)c1ccc(OCCO)cc1)CCO,-0.394,1.19,-0.0861,0.115,-0.0206,1.45,0.745,1.67 (inactive),0.17,-0.249
COc1ccc([Si](C)(C)[C@@H]2[C@@H](CCn3cc([C@H](O)c4ccccc4)nn3)O[C@]3(C(=O)N(c4ccccc4)c4ccccc43)[C@H]2C)cc1,-0.162,0.297,-0.0824,0.211,0.0701,0.336,0.75,-0.587 (inactive),-0.0029,-0.122
CCCCC=C[C@@H](NC(=O)c1ccccc1)c1ccccc1,0.277,0.241,0.0011,0.356,1.21,0.868,1.02,1.03 (inactive),0.866,-0.206
NC(=O)NCC#Cc1ccc2c(c1)[C@]1(C(=O)N2)[C@H](C(=O)N2CCN(c3ncccn3)CC2)[C@H]2C(=O)O[C@H](c3ccccc3)[C@H](c3ccccc3)N2[C@@H]1c1ccc(OCCO)cc1,0.0085,0.0039,-0.0222,0.375,0.884,0.133,0.148,1.62 (inactive),0.548,0.0659
COCCCNC(=O)[C@@H]1c2ccccc2C(=O)N(C2Cc3ccccc3C2)[C@H]1c1ccc(CO)cc1,-0.0989,0.703,-0.151,0.0338,-0.0746,0.209,1.4,0.0504 (inactive),0.506,-0.137
COCCCNC(=O)[C@@]1(Sc2ccc(C)cc2)CC(=O)N(C(C)C)[C@@H]1c1ccc(CO)cc1I,0.438,-0.107,0.0854,0.606,-0.622,1.89,1.25,-1.2 (inactive),-0.307,-0.0581
CC(C)C(=C=CC[C@@H](O)c1cccc(OCCO)c1)C[C@@H](O)c1ccccn1,-0.437,-0.0934,-0.147,0.815,-0.553,-0.253,0.125,1.35 (inactive),-0.0246,-0.137
Cc1c(NC(=O)/C(C#N)=C/c2ccccc2Cl)c(=O)n(-c2ccccc2)n1C,-0.183,0.0711,-0.009,0.0417,0.935,0.888,1.12,0.311 (inactive),1.27,-0.139
C=CC[C@H](OC(=O)Nc1ccc(SC)cc1)c1ccc(OCCO)cc1,0.339,0.0366,-0.107,-0.85,-1.2,0.958,1.07,8.37 (active),-0.413,-0.0994
CCCCC(=O)N(CCN1CCOCC1)[C@@H]1CC(C(=O)NCCO)=C[C@H](Oc2c(I)cc(CO)cc2OC)[C@H]1O,-0.725,0.151,-0.146,0.511,0.555,0.171,0.384,0.912 (inactive),0.0126,-0.549
